This is an account of results in PubChem BioAssay (Tox21).

Results filed as inconclusive are left out. A call without a number means that no potency is given here. Activity calls are given as the source filed them. Calls come from the whole dose curve; as a rule, active = well fitted cell-killing curve with a large enough effect in the repeat runs; inconclusive = weak or mixed curves, or effect the other way; inactive = flat fitted curve, though single readings scatter.
Potency is the fitted concentration of half-maximal effect.

The assay can be described thus: cAMP Responsive Elements (CRE) small molecule antagonists, cell-based qHTS assay: qHTS cell viability counter screen (AID 2060913). Note: nearly all actives have a fitted effect of over 40% in size. The following applies: CRE-bla HEK293T viability, CellTiter-Glo luminescence, 5 h; series mostly up to 92.4 µM. The text has this:
U.S. Tox21 Program National Center for Advancing Translational Sciences [NCATS] Division of Preclinical Innovation [DPI] U.S. Environmental Protection Agency [EPA] National Institutes of Environmental Health Sciences [NIEHS] National Toxicology Program [NTP] U.S. Food and Drug Administration [FDA] Tox21 Assay Overview: CREB (cyclic-AMP Responsive Element Binding Protein) is a cellular transcription factor. It binds to certain DNA sequences called cAMP Responsive Elements (CRE) and regulates the transcription of the genes. […] This cell line can be used to find agonists/antagonists of the cyclic AMP signaling pathway. The activation of the report gene under culture conditions can be detected by fluorescence intensity. This cell line has been used to screen the Tox21 10K compound library to identify agonists that induce oxidative stress. The cytotoxicity of the Tox21 compound library against the CRE-bla cell line was tested in parallel by measuring the cell viability using CellTiter-Glo assay (Promega, Madison, WI) in the same wells.
Tox21 Assay Protocol Summary: CRE-bla Hek 293T cells were suspended in assay medium (DMEM containing 10% dialyzed FBS, 0.1 mM NEAA, 1 mM sodium pyruvate and 25 mM HEPES) and dispensed at 2,000 cells/4 uL /well into 1536-well black wall/clear bottom plates using a Multidrop Combi (ThermoFisher Scientific, Waltham, MA) dispenser. After the assay plates were incubated at 37 C/5% CO2 for 18 hrs, 23 nL of compounds dissolved in DMSO, positive controls or DMSO only was transferred to the assay plate by a pintool workstation (Kalypsys, San Diego, CA), followed by addition of 1 uL of 1.25uM NKH477 (0.25 uM as final concentration) in assay medium using a Flying Reagent Dispenser (Aurora Discovery, San Diego, CA). The plates were incubated at 37 C and 5% CO2 for 3 hrs. Then 1 uL of LiveBLAzer B/G FRET substrate (Invitrogen, Carlsbad, CA) was added to each well using Bioraptr Flying Reagent Dispenser (FRD, Aurora Discovery, San Diego, CA). The plates were incubated at room temperature for 2 h, then fluorescence intensities were measured using an Envision plate reader (PerkinElmer, Shelton, CT) at Excitation 405nm, Emission 460nm and 530nm. The % activity was determined from the ratio of 460nm/530nm. For cell viability readout that measures cytotoxicity, 4 uL /well of CellTiter-Glo reagent was added into the assay plates using Bioraptr FRD. After 30 min incubation at room temperature, the luminescence intensity in the assay plates was measured using a ViewLux (PerkinElmer, Shelton, CT) plate reader.
On the technique in general: Quantitative high-throughput screening tests each substance at several concentrations.
For the compound `Cc1cc(O)ccc1N`, the Potency result is “inactive”.

Take `CS(C)=O`: the Potency entry was “inactive”.

Take `CO/N=C(/C(=O)N[C@@H]1C(=O)N2C(C(=O)O)=C(COC(N)=O)CS[C@H]12)c1ccco1`: the Potency result is “inactive”.

Take `Cc1ccc(C(C)(C)C)c(O)c1`: the Potency entry was “inactive”.

On to `S=C(SSSSSSC(=S)N1CCCCC1)N1CCCCC1`, for which the viability change, negative = cytotoxic is 6.65% [at 18.9 µM] (inactive).

For `CC(C)c1ccccc1C(C)C`, the Potency result is “inactive”.

`FC(F)(F)/C(=N\OCC1OCCO1)c1ccc(Cl)cc1`: the Potency entry is “inactive”.

In the case of `Nc1ccccc1Nc1ccccc1`, the Potency result is “inactive”.

With `CC(=O)c1ccc(O)cc1`, the Potency result was “inactive”.

`O=C(O)C(=O)Nc1cccc(-c2nn[nH]n2)c1`: the Potency result was “inactive”.

Consider `COC(=O)/C=C(\C)CCC=C(C)C`, for which the Potency result was “inactive”.

With `CN(C)CCCOC1(Cc2ccccc2)CCCCCC1`, the Potency result was “inactive”.

As for `COc1cc(C)c(Cc2cnc(N)nc2N)cc1OC`, the Potency result was “inactive”.

Take `OCc1ccc(Cl)cc1Cl`: the Potency entry was “inactive”.

On to `CCCCN(CCCC)CCCCCCN(CCCC)CCCC`, for which the Potency result was “inactive”.

Take `CN1[C@@H]2CC[C@H]1CC(OC(=O)C(CO)c1ccccc1)C2` (stereo not given in full): the Potency result is “inactive”.

With `CN(C)CC[C@@H](c1ccc(Br)cc1)c1ccccn1`, the Potency entry is “inactive”.

Turning to `CCCO`, the Potency entry is “inactive”.

Take `CC(=O)[O][Al][O]C(C)=O`: the Potency result was “inactive”.

Turning to `CO[C@@]1(NC(=O)C(C(=O)O)c2ccc(O)cc2)C(=O)N2C(C(=O)O)=C(CSc3nnnn3C)CO[C@@H]21` (stereo not given in full), the Potency entry was “inactive”.

In the case of `CS(=O)(=O)c1ccc([C@@H](O)[C@@H](CF)NC(=O)C(Cl)Cl)cc1`, the Potency result was “inactive”.

`CN(C/C=C/c1ccccc1)Cc1cccc2ccccc12`: the Potency was 29.8 µM (active).

In the case of `CC[C@]12CCCN3CCc4c(n(c5ccccc45)C(=O)C1)[C@@H]32`, the Potency result was “inactive”.

For the compound `CC(=O)Oc1c(C)c(C)c2c(c1C)CC[C@@](C)(CCC[C@H](C)CCC[C@H](C)CCCC(C)C)O2`, the Potency entry was “inactive”.

Take `CCOC(=O)[C@H](CCc1ccccc1)N[C@@H](C)C(=O)N1[C@H](C(=O)O)C[C@@H]2CCC[C@@H]21`: the Potency result was “inactive”.

Take `C=CCOc1c(Br)cc(C(C)(C)c2cc(Br)c(OCC=C)c(Br)c2)cc1Br`: the Potency entry was “inactive”.

Turning to `O=C(CCCCCCCCC#CI)Oc1ccccc1`, the Potency result is “inactive”.

As to `Cc1ccc(-c2ncc(Cl)cc2-c2ccc(S(C)(=O)=O)cc2)cn1`, the Potency entry was “inactive”.

Regarding `CCCCCCCCCCCC(=O)N(CC)CC`, the Potency entry was “inactive”.

As to `C[C@H](N)[C@H](O)c1cccc(O)c1`, the Potency result is “inactive”.

For `OC[C@]1(O)OC[C@@H](O)[C@H](O)[C@@H]1O`, the Potency entry is “inactive”.

For the compound `CCOc1ccc2nc(S(N)(=O)=O)sc2c1`, the Potency entry was “inactive”.

Take `COC(=O)c1ccc(NC(C)=O)cc1OC`: the Potency result was “inactive”.

For `CCCCCCCCCCCCCC(=O)OC`, the Potency entry was “inactive”.

Consider `C[C@H]1NCc2cc(-c3ccc4c(=O)c(C(=O)O)cn(C5CC5)c4c3OC(F)F)ccc21`, for which the viability change, negative = cytotoxic was 4.45% [at 18.9 µM] (inactive).

For the compound `CNC(=O)c1ccccc1`, the Potency result was “inactive”.

As for `CCN1CCCC1=O`, the Potency entry is “inactive”.

As to `CC(=O)SC[C@@H](C)C(=O)N1CCC[C@H]1C(=O)N[C@@H](Cc1ccccc1)C(=O)O`, the Potency entry was “inactive”.

With `O=Cc1ccc(Cl)c([N+](=O)[O-])c1`, the Potency entry was “inactive”.

Consider `CCC(C)c1ccccc1O` (stereo not given), for which the Potency result was “inactive”.
